Whole data set: some 16,000 sequences, median “rpm ratio (pull-down/input)” near 0.5, cut for the highest 2% near 5.5. This is one part of a sample in which the highest values are shown more often than they occur.

The experiment addresses T1, MBP-FoxP3dN (Mus musculus, UniProt Q99JB6 188-423).
T1 sequence: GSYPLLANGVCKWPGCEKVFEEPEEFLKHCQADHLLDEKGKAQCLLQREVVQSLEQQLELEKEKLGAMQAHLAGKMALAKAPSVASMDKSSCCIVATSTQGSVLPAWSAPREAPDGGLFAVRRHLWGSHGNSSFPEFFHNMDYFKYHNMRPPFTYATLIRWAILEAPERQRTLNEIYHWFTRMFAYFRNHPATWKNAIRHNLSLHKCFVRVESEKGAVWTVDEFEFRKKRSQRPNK
Put plainly: PD-seq (MBP pull-down with sequencing); 20 mM Tris-HCl pH 7.5, 100 mM NaCl, 1.5 mM MgCl2, 0.4 uM protein, 0.1 uM dsDNA library, 30 min, room temperature, amylose pull-down; high values mean tight binding. As to conditions: protein: recombinant; tags: His6-MBP; chain copies: 2; dsDNA, one strand shown. An outline of the steps: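 The N-terminus-lacking fragment of mouse FoxP3 or FoxP1 carried a His6-MBP tag and was expressed in E. coli. At 0.4 µM it was incubated with 0.1 µM Klenow-filled degenerate double-stranded DNA library for 30 min at room temperature in Tris pH 7.5 buffer with NaCl and MgCl2, and complexes were caught on amylose resin, washed three times, released with proteinase K, PCR-barcoded and Illumina-sequenced. Binding is reads-per-million enrichment of pull-down over input with replicates pooled.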
Consider “GATGATTGTTCTCCCAGCTGATGAATTGAATCCTTCGAGTAAACAAATTTTCCTAATCTTTCTGTTCAAGCGCCATCTAC”, for which the binding signal is 0.33 RPM ratio (pull-down/input).

Take “GATGATTGTTCTCCCAGCTGATGAATTTGCTTTTTCGAGTAAACAAATTTTCCTAATCTTTCTGTTCAAGCGCCATCTAC”: the binding signal is 5.38 RPM ratio (pull-down/input).

As to “GATGATTGTTCTCCCAGCTGATGAATTGTTCTTGTCGAGTAAACAAATTTTCCTAATCTTTCTGTTCAAGCGCCATCTAC”, the binding signal was 0.412 RPM ratio (pull-down/input).

As for “GATGATTGTTCTCCCAGCTGATGAATTCCCGCCTTCGAGTAAACAAATTTTCCTAATCTTTCTGTTCAAGCGCCATCTAC”, the binding signal is 2.93 RPM ratio (pull-down/input).

“GATGATTGTTCTCCCAGCTGATGAATTTGTATTATCGAGTAAACAAATTTTCCTAATCTTTCTGTTCAAGCGCCATCTAC”: the binding signal was 5.3 RPM ratio (pull-down/input).

“GATGATTGTTCTCCCAGCTGATGAATTTTGTCTCTCGAGTAAACAAATTTTCCTAATCTTTCTGTTCAAGCGCCATCTAC”: the binding signal is 2.39 RPM ratio (pull-down/input).

Take “GATGATTGTTCTCCCAGCTGATGAATTTGTTGGCTCGAGTAAACAAATTTTCCTAATCTTTCTGTTCAAGCGCCATCTAC”: the binding signal is 7 RPM ratio (pull-down/input).

In the case of “GATGATTGTTCTCCCAGCTGATGAATTTCTGTCCTCGAGTAAACAAATTTTCCTAATCTTTCTGTTCAAGCGCCATCTAC”, the binding signal was 0.313 RPM ratio (pull-down/input).

On to “GATGATTGTTCTCCCAGCTGATGAATTGAGCGCATCGAGTAAACAAATTTTCCTAATCTTTCTGTTCAAGCGCCATCTAC”, for which the binding signal is 1.34 RPM ratio (pull-down/input).

For “GATGATTGTTCTCCCAGCTGATGAATTGTGTTTATCGAGTAAACAAATTTTCCTAATCTTTCTGTTCAAGCGCCATCTAC”, the binding signal is 8.53 RPM ratio (pull-down/input).

On to “GATGATTGTTCTCCCAGCTGATGAATTGTGTTCATCGAGTAAACAAATTTTCCTAATCTTTCTGTTCAAGCGCCATCTAC”, for which the binding signal was 1.77 RPM ratio (pull-down/input).

On to “GATGATTGTTCTCCCAGCTGATGAATTAGACTCCTCGAGTAAACAAATTTTCCTAATCTTTCTGTTCAAGCGCCATCTAC”, for which the binding signal is 0.422 RPM ratio (pull-down/input).

Turning to “GATGATTGTTCTCCCAGCTGATGAATTAGCTGTCTCGAGTAAACAAATTTTCCTAATCTTTCTGTTCAAGCGCCATCTAC”, the binding signal is 2.44 RPM ratio (pull-down/input).

As for “GATGATTGTTCTCCCAGCTGATGAATTCTGTCGCTCGAGTAAACAAATTTTCCTAATCTTTCTGTTCAAGCGCCATCTAC”, the binding signal was 0.926 RPM ratio (pull-down/input).

Turning to “GATGATTGTTCTCCCAGCTGATGAATTCTGTTAGTCGAGTAAACAAATTTTCCTAATCTTTCTGTTCAAGCGCCATCTAC”, the binding signal is 5.31 RPM ratio (pull-down/input).

As to “GATGATTGTTCTCCCAGCTGATGAATTACGCAAATCGAGTAAACAAATTTTCCTAATCTTTCTGTTCAAGCGCCATCTAC”, the binding signal is 0.792 RPM ratio (pull-down/input).

With “GATGATTGTTCTCCCAGCTGATGAATTTGATTGTTCGAGTAAACAAATTTTCCTAATCTTTCTGTTCAAGCGCCATCTAC”, the binding signal was 6.32 RPM ratio (pull-down/input).

For “GATGATTGTTCTCCCAGCTGATGAATTTATTGTCTCGAGTAAACAAATTTTCCTAATCTTTCTGTTCAAGCGCCATCTAC”, the binding signal was 6.72 RPM ratio (pull-down/input).

Turning to “GATGATTGTTCTCCCAGCTGATGAATTTTTGACATCGAGTAAACAAATTTTCCTAATCTTTCTGTTCAAGCGCCATCTAC”, the binding signal is 0.524 RPM ratio (pull-down/input).

Take “GATGATTGTTCTCCCAGCTGATGAATTGTTTATGTCGAGTAAACAAATTTTCCTAATCTTTCTGTTCAAGCGCCATCTAC”: the binding signal was 7 RPM ratio (pull-down/input).

On to “GATGATTGTTCTCCCAGCTGATGAATTGCTTGGGTCGAGTAAACAAATTTTCCTAATCTTTCTGTTCAAGCGCCATCTAC”, for which the binding signal is 0.775 RPM ratio (pull-down/input).

For the sequence “GATGATTGTTCTCCCAGCTGATGAATTGTATGTTTCGAGTAAACAAATTTTCCTAATCTTTCTGTTCAAGCGCCATCTAC”, the binding signal is 3.89 RPM ratio (pull-down/input).

Take “GATGATTGTTCTCCCAGCTGATGAATTGTCAGAGTCGAGTAAACAAATTTTCCTAATCTTTCTGTTCAAGCGCCATCTAC”: the binding signal was 0.234 RPM ratio (pull-down/input).

On to “GATGATTGTTCTCCCAGCTGATGAATTAGGGGTTTCGAGTAAACAAATTTTCCTAATCTTTCTGTTCAAGCGCCATCTAC”, for which the binding signal is 0.738 RPM ratio (pull-down/input).

Turning to “GATGATTGTTCTCCCAGCTGATGAATTTCCATTTTCGAGTAAACAAATTTTCCTAATCTTTCTGTTCAAGCGCCATCTAC”, the binding signal was 0.295 RPM ratio (pull-down/input).

As to “GATGATTGTTCTCCCAGCTGATGAATTGTGTTGGTCGAGTAAACAAATTTTCCTAATCTTTCTGTTCAAGCGCCATCTAC”, the binding signal is 6.68 RPM ratio (pull-down/input).

For “GATGATTGTTCTCCCAGCTGATGAATTTCGCGCATCGAGTAAACAAATTTTCCTAATCTTTCTGTTCAAGCGCCATCTAC”, the binding signal was 1.42 RPM ratio (pull-down/input).

Take “GATGATTGTTCTCCCAGCTGATGAATTTAGTGGGTCGAGTAAACAAATTTTCCTAATCTTTCTGTTCAAGCGCCATCTAC”: the binding signal was 1.06 RPM ratio (pull-down/input).

Take “GATGATTGTTCTCCCAGCTGATGAATTGGGAACGTCGAGTAAACAAATTTTCCTAATCTTTCTGTTCAAGCGCCATCTAC”: the binding signal was 0.31 RPM ratio (pull-down/input).

Turning to “GATGATTGTTCTCCCAGCTGATGAATTATGAATCTCGAGTAAACAAATTTTCCTAATCTTTCTGTTCAAGCGCCATCTAC”, the binding signal is 2.3 RPM ratio (pull-down/input).

For “GATGATTGTTCTCCCAGCTGATGAATTTCTCCACTCGAGTAAACAAATTTTCCTAATCTTTCTGTTCAAGCGCCATCTAC”, the binding signal was 0.272 RPM ratio (pull-down/input).

In the case of “GATGATTGTTCTCCCAGCTGATGAATTTTTGTTGTCGAGTAAACAAATTTTCCTAATCTTTCTGTTCAAGCGCCATCTAC”, the binding signal is 3.24 RPM ratio (pull-down/input).

The values are drawn from article PMC12820563, “FoxP3 forms a head-to-head dimer in vivo and stabilizes its multimerization on adjacent microsatellites”.
